# Experimental data reported in PubChem BioAssay (Tox21).
# Where “and” joins values, the source holds several entries; their conditions need not be identical. Equal entries are not always repeated. Records with an inconclusive call do not appear. Values without a mark were called inactive. Calls of active or inactive are those of the source. Calls come from the whole dose curve; as a rule, active = well fitted cell-killing curve with a large enough effect in the repeat runs; inconclusive = weak or mixed curves, or effect the other way; inactive = flat fitted curve, though single readings scatter.
# Test: cAMP Responsive Elements (CRE) small molecule agonists, cell-based qHTS assay: qHTS cell viability counter screen (AID 2060914); note: nearly all actives have a fitted effect of over 50% in size
# Conditions: CRE-bla HEK293T viability, CellTiter-Glo luminescence, 5 h; series mostly up to 92.4 µM; activity change, negative = cytotoxicity: at the top concentration
# Outline: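 In the same wells as the reporter read, viability of CRE-bla HEK 293T cells was quantified by CellTiter-Glo luminescence after a 3 h compound exposure.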
# % is set by controls: 0 for no effect and ±100 for the full control effect; potency is the fitted concentration of half-maximal effect.
SMILES,"activity change, negative = cytotoxicity",Potency
COc1ccc(C(=O)N2CCCC2=O)cc1,0.0126% [at 42.5 µM],–
O=C(O)COc1cc(Cl)c(Cl)cc1Cl,–,inactive
Nc1cc2c3c(c1)C(c1ccccc1)=N[C@@H](NC(=O)c1cccnc1)C(=O)N3CC2,-4.02%,–
O=S1(=O)OC(c2cc(Br)c(O)c(Br)c2)(c2cc(Br)c(O)c(Br)c2)c2ccccc21,-28.9%,–
N#Cc1sc2c(=O)c3ccccc3c(=O)c=2sc1C#N,–,54.5 µM (active)
Cc1ccc(N)cc1,–,inactive
C=CC(=O)NCNC(=O)C=C,1.84%,–
CCCCc1ccccc1,16.6%,–
CCN(CC)C(C)C(=O)c1ccccc1 (configuration not stated),-14.9% [at 42.5 µM],–
C=CC(N)=O,–,inactive
CC(=O)CN(CC(C)=O)N=O,6.12%,–
CCCCCCCCCCCOC(=O)c1ccccc1C(=O)OCCCCCCCCCCC,–,inactive
CC(=O)NC1CCSC1=O (configuration not stated),2.14% [at 42.5 µM],–
CN(C)C(=S)SSC(=S)N(C)C,–,12 µM (active) and 27.3 µM (active) and 16.8 µM (active)
CCC(CC)(CNC(=O)CCCO)c1cccc(OC)c1,7.21% [at 42.5 µM],–
CCOC(=O)OC1=C(c2cc(C)ccc2C)C(=O)NC12CCC(OC)CC2 (configuration not stated),11.8%,–
CC(C)OS(C)(=O)=O,-3.12%,–
CCCCCCCCCCCCCCCC[N+](C)(C)C,–,29.5 µM (active) and 61.1 µM (active) and 26.6 µM (active)
CC(C)(C#N)C(C)(C)C#N,11.3%,–
CCC[CH2][Sn]([CH2]CCC)([CH2]CCC)[O][Sn]([CH2]CCC)([CH2]CCC)[CH2]CCC,–,1.34 µM (active)
NNC(N)=S,–,inactive
CCNc1nc(NC(C)C)nc(SC)n1,–,inactive
